Luc counter = Counterscreen for Luciferase (Kinase-Glo TM) Inhibition. Luciferin 4-monooxygenase (Photuris pensylvanica), Q27757. Kinase-Glo luciferase, ATP luminescence, 8 min. Potency, µM (series often up to 38.3 µM), inactives show at the highest dose activity change, negative = inhibition, usual class: inhibitors. 200,000 compounds, 0.28% hits. AID 1379, 2008; also: % is scaled to controls: 0 for no effect and ±100 for the full control effect; nearly all actives have a fitted effect of over 60% in size
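Compounds were added to a substrate mix at pH 7.2 (50 mM imidazole, 10 uM ATP, within the enzyme's linear range), followed by Kinase-Glo detection reagent; luminescence was measured after 8 minutes at ambient temperature.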
NPC1 prom act = qHTS Assay for NPC1 Promoter Activators; AID 485313, 2010; Potency, µM (doses to about 9.22 µM), for the others: at the top dose activation, most hits filed as activators; Huh7 NPC1 promoter luciferase reporter, 24 h; 320,000 compounds, 2.4% hits; also: % of control where 0% means no effect; nearly all actives have a fitted effect of over 60% in size
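Luminescence read-out of NPC1 promoter-driven luciferase in stably transfected Huh7 cells; compounds delivered in DMSO and left 24 h at 37C, 5% CO2, qHTS titration format.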
Rab9 prom act = qHTS Assay for Rab9 Promoter Activators; Potency, µM (doses to about 9.22 µM), for the others: at the highest dose activation, negative = inhibition, usual class: activators; Huh7 Rab9 promoter-luciferase reporter, luminescence, 24 h; 320,000 compounds, 2.8% hits; AID 485297, 2010; also: % of control where 0% means no effect; nearly all actives have a fitted effect of over 60% in size
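Cells were plated at 1500 per well in reduced-serum medium with 10% FBS and left 2 h. Compound in DMSO was then added for 24 h at 37 °C. Reporter signal was read by luminescence after 10 min with luciferase detection reagent.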
FLuc modulator = qHTS profiling assay for firefly luciferase inhibitor/activator using purifed enzyme and Km concentrations of substrates (counterscreen for miR-21 project) | Luciferin 4-monooxygenase (Photinus pyralis), P08659 | purified FLuc, Km substrates, luminescence inhibition | Potency, µM (titrated, usually from 57.5 µM), inactives show at the top dose activity change, negative = inhibition, actives largely listed as inhibitors | 360,000 compounds, 6.9% hits | AID 588342, 2011;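 also: plate controls were vehicle for no effect and reference inhibitor for full effect; nearly all actives have a fitted effect of over 55% in size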
Target sequence (P08659 whole entry, looked up): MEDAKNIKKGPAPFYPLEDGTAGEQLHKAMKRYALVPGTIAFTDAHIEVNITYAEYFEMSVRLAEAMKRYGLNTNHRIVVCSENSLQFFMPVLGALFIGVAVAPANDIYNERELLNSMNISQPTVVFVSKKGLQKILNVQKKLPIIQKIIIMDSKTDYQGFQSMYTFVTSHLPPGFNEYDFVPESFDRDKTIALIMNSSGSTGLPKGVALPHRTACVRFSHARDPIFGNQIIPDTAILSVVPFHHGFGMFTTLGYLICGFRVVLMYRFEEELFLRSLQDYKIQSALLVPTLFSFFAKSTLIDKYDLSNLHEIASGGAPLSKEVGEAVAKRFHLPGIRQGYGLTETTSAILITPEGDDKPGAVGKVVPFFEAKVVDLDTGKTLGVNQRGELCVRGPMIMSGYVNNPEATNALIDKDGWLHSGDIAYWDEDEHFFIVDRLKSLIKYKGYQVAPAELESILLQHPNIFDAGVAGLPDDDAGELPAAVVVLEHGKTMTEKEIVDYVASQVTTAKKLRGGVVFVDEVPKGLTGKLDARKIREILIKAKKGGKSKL
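Purified P. pyralis luciferase, 10 nM final, with Km-level 10 uM D-luciferin and 10 uM ATP in 50 mM Tris acetate pH 7.5, 10 mM Mg acetate, 0.01% Tween-20, 0.05% BSA; 6-point qHTS titration about 60 µM downward; luminescence read.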
ELG1 genotoxic = qHTS screen for small molecules that induce genotoxicity in human embryonic kidney (HEK293T) cells expressing luciferase-tagged ELG1; HEK293T ELG1-luciferase reporter, luminescence, 16 h; Potency, µM (titrated, usually from 46 µM), without a hit: top-dose activity change, positive = activation, actives largely listed as activators; 330,000 compounds, 1.3% hits; AID 504466, 2011; also: % of control where 0% means no effect; nearly all actives have a fitted effect of over 60% in size
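HEK293T cells expressing luciferase-tagged ELG1 were treated with compound or DMSO for 16 hr at 37°C. Luciferase activity was then read after 30 min with ONE-Glo at room temperature; rising signal flags genetic stress.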
SMN2 splice up = qHTS Assay for Enhancers of SMN2 Splice Variant Expression | HEK293 SMN2-luciferase splicing reporter, luminescence, 30-36 h | Potency, µM (highest dose often 46.1 µM), for the others: at the top dose activity change, positive = activation, actives largely listed as activators | 210,000 compounds, 2.8% hits; also: % of control where 0% means no effect; nearly all actives have a fitted effect of over 55% in size
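qHTS luciferase splicing reporter: luminescence rises when SMN2 exon 7 is included in transfected HEK293 cells. Compound exposure lasted 30-36 h at 37C, with 4.5 mM final sodium butyrate as control, followed by a ONE-Glo read.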
Numbers without * were called inactive; ? = inconclusive; · = no result given. This is a sample that favours compounds with a hit; in the whole collection about 7.3% have one here. Calls follow the shape of the dose curve; as a rule, active = well fitted curve in the direction sought with a large enough effect; inconclusive = small, poorly fitted or top-dose-only effect, or another doubt; inactive = no such curve, though single readings can be large; an effect the other way counts as inactive or inconclusive. Potency is read from the fitted curve at half-maximal effect.

SMILES | Luc counter | NPC1 prom act | Rab9 prom act | FLuc modulator | ELG1 genotoxic | SMN2 splice up
Oc1ccc(/C=N/Nc2nccnc2Cl)cc1 | 3.55µM* | 3.98µM* | 3.16µM* | 10.7µM* | 11.6µM* | ?
Cc1ccccc1NC(=O)C1Cc2ccccc2CN1C(=O)c1ccco1 (stereo unspecified) | · | 2.82µM* | ? | ? | 23.1µM* | ·
Cn1nc2c(c1C(=O)N1CCCC(C(=O)c3cc(F)ccc3F)C1)CCCC2 (stereo unspecified) | · | -3.3% | -2.7% | -2.9% | -4.8% | ·
COc1ccc(-n2cc(-c3ccccc3)nc2SCC(=O)Nc2ccccc2C)cc1 | · | · | · | 3.5% | · | ·
C=C(C)Cn1cnc2c(oc3nc4c(cc32)CCCC4)c1=O | · | 2.51µM* | 1.58µM* | 21.3µM* | ? | ·
COc1ccccc1C1=NC(c2ccc(F)cc2)N=C1C (stereo unspecified) | 5.0% | 19.7% | ? | ? | 13.7% | 22.7%
Cc1n(CC(=O)c2ccc(F)cc2)c2ccccc2[n+]1C | 1.6% | -3.7% | -5.2% | -0.6% | -5.6% | -8.5%
Cc1cccc(NC(=S)N2CCCCC2c2cccnc2)c1C (stereo unspecified) | · | -2.4% | 1.1% | 1.3% | 0.9% | ·
Cc1c(C(=O)Nc2nc3ccccc3[nH]2)oc2ccc(Br)cc12 | · | 27.7% | ? | 7.57µM* | ? | ·
Cc1ccc(NC(=O)C(NCc2ccccn2)c2ccccc2)cc1 (stereo unspecified) | -2.3% | 3.4% | 2.4% | 16.9µM* | 20.3% | -13.2%
COC(=O)Nc1nnc(-c2ccccc2OC)s1 | · | 3.55µM* | 2.24µM* | 10.7µM* | ? | ·
O=C(Nc1cccnc1)c1ccc(-c2ccccc2)cc1 | -4.3% | ? | ? | 2.39µM* | ? | -2.1%
Cc1ccccc1NS(=O)(=O)c1ccc(C(=O)N2CCCCCC2)cc1 | · | 9.5% | 0.5% | -0.5% | -8.1% | ·
CC(NCc1ccc(OCc2ccc(Cl)cc2)cc1)C(O)c1ccccc1 (stereo unspecified) | -1.0% | 8.4% | 9.0% | ? | 13.2% | -26.1%
CCn1nc(C(=O)Nc2ccc3nc(C)sc3c2)c2ccccc2c1=O | -3.8% | 4.7% | 1.0% | ? | 1.7% | 3.98µM*
O=C(NCCC1CCCCN1S(=O)(=O)c1ccccc1)C(=O)Nc1ccccc1F (stereo unspecified) | · | -2.6% | 2.6% | 2.6% | 8.8% | ·
Cc1cccn2c(/C=N/OCc3cccc(F)c3)c(-c3ccc(Cl)cc3)nc12 | 0.2% | -1.9% | -3.4% | -2.0% | -4.2% | -19.2%
CCCCC(=O)Nc1ccc(C(=O)NNC(=O)c2ccc(C)c(Br)c2)cc1 | · | -0.5% | -1.9% | 2.1% | ? | ·
Cc1ccnc(NC(=O)CNC(=O)Cc2cccc3ccccc23)c1 | · | 6.5% | -1.0% | 23.9µM* | 14.6µM* | ·
Cc1oc(C(C)(C)C)cc1C(=O)Nc1ccc2c(c1)OCCO2 | 1.4% | · | · | 12µM* | · | 29.8%
CCOc1ccccc1CNc1nc2ccccc2n1C | · | -0.1% | -3.4% | 0.6% | -5.2% | ·
CCN1CCN(c2ccc(S(=O)(=O)N3CCCCC3)cc2NC(=O)Cc2ccc(Cl)c(Cl)c2)CC1 | · | -6.6% | -4.8% | 3.4% | -6.7% | ·
CCOc1ccc(C(=O)NCc2nc3cccnc3n2Cc2cccc(OC)c2)cc1 | · | · | · | -1.8% | · | ·
Fc1ccc(-c2nc3n(n2)Cc2ccccc2-3)cc1 | 11.2µM* | ? | ? | 0.601µM* | 0.411µM* | 2.82µM*
CC1Oc2ccccc2C=C1/C=N\NC(=O)c1cccnc1 (stereo unspecified) | · | 18.0% | 14.8% | 16.9µM* | ? | ·
